High-throughput results as filed in PubChem.
Sampled rows, rich in hits. Any-hit rate of the full collection: about 2.1%.
PAX8 reporter = inhibitors of PAX8-driven TPO luciferase reporter, primary screen, RMG-I cells, single concentration; SteadyGlo, 24 h; inhibition, % at 12.6 µM; 360,000 compounds, 1.2% hits;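 active = mean replicate inhibition at least 60% with every replicate also reaching 60%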;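 also: luciferase light reporting Pax8 driven TPO promoter activity; plate controls were median of neutral control wells for no effect and mitoxantrone controls for full effect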
TRPM1 prom inh = inhibitors of MITF-dependent TRPM1 promoter reporter, primary screen, cell-based, SK-MEL-5, single point, luciferase; 330,000 compounds, 0.83% hits; SK-MEL-5 TRPM1 promoter luciferase, 24 h; inhibition, % at 12.5 µM;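 active = mean inhibition across replicates of 60% or more, whatever share of single replicates reaches that level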
EBV LMP1 NFkB = EBV LMP1-driven NF-kappaB luciferase reporter inhibitors, primary screen, cell-based, luminescence, single point; LMP1-induced NF-kappaB luciferase reporter cells; inhibition, % at 12.5 µM; 350,000 compounds, 0.69% hits; AID 504558, 2011; in the data active = inhibition above about 41%;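 also: 0% = neutral control wells and 100% = reference inhibitor control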
Shn3 3UTR inh = reduction of Shn3 3'UTR firefly luciferase signal, primary screen, Schnurri-3 inhibitor project, cell-based, Clone20 osteoblasts, set 2. inhibition, % at 12.5 µM. AID 588674, 2011. Clone20 osteoblast Shn3 3'UTR firefly luciferase, 24 h. 360,000 compounds, 0.52% hits;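 active = mean inhibition of at least 75% with every replicate also reaching 75%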;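 also: 0% = median of neutral control wells and 100% = pilot-screen positive control compound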
aSyn 5UTR inh = MLPCN primary screen, SNCA 5' untranslated region; alpha-synuclein 5'UTR reporter, inhibitor activity; inhibition, % (tested at 7.5 µM); 300,000 compounds, 0.82% hits; AID 1813, 2009; in the data active = inhibition above about 60%;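 also: H4 neuroglioblastoma cells stably carrying SNCA 5'UTR luciferase fusion; 0% = DMSO wells and 100% = positive control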
Starred values were filed as active, the others as inactive; nt = no result shown.

SMILES | PAX8 reporter | TRPM1 prom inh | EBV LMP1 NFkB | Shn3 3UTR inh | aSyn 5UTR inh
CC(=O)c1cccc(NC(=O)CN(c2cccc(F)c2)S(C)(=O)=O)c1 | nt | 19.5 | 1.5 | -3.2 | nt
Cc1ccc(S(=O)(=O)Nc2ccc3c(c2)C(=O)N([C@@H](C)CO)C[C@H](C)[C@@H](CN(C)Cc2ccc(C(F)(F)F)cc2)OCCCC[C@H](C)O3)cc1 | 79.8* | nt | nt | nt | nt
COc1ccccc1S(=O)(=O)N(C)C[C@H]1OCc2ccccc2-c2c(n(C)c3ccccc23)C(=O)N([C@H](C)CO)C[C@@H]1C | 61.9* | nt | nt | nt | nt
COc1cc(OC)cc(C(=O)N[C@H](C(=O)NCCc2ccc(S(N)(=O)=O)cc2)C(C)C)c1 | 1.4 | -9.0 | 4.3 | -51.3 | -9.4
O=C(O)Cn1cc(/C=C/[N+](=O)[O-])c2ccccc21 | 3.9 | 3.2 | -0.9 | 7.9 | 9.1
CCCCNC(=O)c1cc2c(=O)n(CC)c3ccccc3c2s1 | -9.6 | -6.1 | 5.9 | -0.2 | -29.7
O=C(CCn1ccc2cc(S(=O)(=O)N3CCCC3)ccc21)NCCc1ccccc1 | 10.9 | -5.1 | 71.6* | -0.9 | -12.8
Cc1ccc(-n2[nH]c(C)c(/C=N/c3cccc(C)n3)c2=O)cc1 | -2.9 | 11.6 | -6.9 | -27.5 | -5.9
O=c1c2ccccc2oc2ccc(C#CC3(O)CCCCC3)cc12 | -16.6 | 3.9 | -11.9 | 1.7 | 38.3
CC1(C)Cc2c(c(N3CCOCC3)nc3sc4c(NCc5ccccc5)nnnc4c23)CS1 | nt | 27.6 | -3.5 | 25.7 | 68.2*
O=[N+]([O-])c1cccc(C(=Nc2ccccc2)NO)c1 | 14.7 | 18.7 | 3.8 | -2.3 | -17.3
O=C(Cc1nc2ccccc2[nH]1)c1cccc([N+](=O)[O-])c1 | 62.1* | -3.6 | 6.7 | 38.7 | -22.7
COc1ccc(/C=N/Nc2ccc(C(=O)O)cc2)c(OC)c1OC | -89.0 | -108.2 | -8.3 | -37.0 | -118.3
COc1cc2ccccc2cc1C(=O)N1CCN(c2ccccc2O)CC1 | 16.5 | 5.7 | -2.0 | -2.9 | nt
O=C1Nc2ccccc2N(O)N1c1ccc(Cl)cc1 | -22.5 | 11.5 | 7.7 | 2.2 | -57.4
CC1(C)CC(N2CCCC2)=CC(=[N+]2CCCCCC2)C1 | 79.3* | 51.5 | 8.4 | 83.7 | -2.0
C/C(N)=C(/C#N)C(=O)CSc1nnc(-c2ccccc2)n1C | 15.4 | -9.1 | 0.3 | -19.8 | -14.8
FC(F)(F)c1nnc(-c2ccccc2)nc1Sc1ccccc1 | nt | 20.2 | 2.4 | 37.9 | 14.5
O=C(NNC(=O)C12CC3CC(CC(C3)C1)C2)c1ccccc1F | 80.7* | 11.7 | 5.6 | -11.6 | 52.6
O=C(COC(=O)c1ccc(Cl)nc1)Nc1ccc(N2CCOCC2)cc1 | -2.6 | -6.3 | 2.0 | -4.8 | nt
CCCC(=O)NC(c1ccc(N(C)C)cc1)c1ccc2cccnc2c1O (configuration not stated) | 94.5* | 72.6* | 46.7* | 91.1* | 61.5
CCOC(=O)c1c(C)[nH]c(C2=NNC(=Nc3ccccc3)SC2)c1C | -7.0 | -14.0 | -5.5 | -19.6 | -96.8
COc1ccc(S(=O)(=O)N2CC[C@H]3[C@@H](CO)N(C)c4ccc(-c5ccc(F)cc5)cc4[C@H]32)cc1 | -0.7 | nt | nt | nt | nt
Nc1nonc1-n1nnc(C(=O)N/N=C/c2cc(Br)ccc2O)c1CNc1ccccc1 | 55.0 | 27.7 | 13.8 | 58.6 | 70.2*
CCCCCCCNC(=O)C1(CC2CC(c3ccc(Cl)cc3)=NO2)CCNCC1 (configuration not stated) | 22.3 | 88.4* | -9.0 | 2.3 | 6.6
SMILES | PAX8 reporter | TRPM1 prom inh | EBV LMP1 NFkB | Shn3 3UTR inh | aSyn 5UTR inh
O=C(c1noc2c1CCCC2)N1CCCCC1 | nt | 1.9 | 68.2* | -15.1 | -22.9
Cc1ccccc1C(=O)N1CCN(c2ccc(NC(=O)c3ccco3)cc2Cl)CC1 | nt | 16.2 | 51.0* | 53.9 | 47.1
S=C1NC(C23CC4CC(CC(C4)C2)C3)=CC(c2ccc3c(c2)OCO3)N1 (configuration not stated) | -11.9 | -8.1 | -2.6 | 8.7 | -0.9
C[C@@H]1CN([C@H](C)CO)C(=O)c2cc(-c3ccccc3)cnc2O[C@H]1CN(C)C(=O)c1cccnc1 | 8.2 | nt | nt | nt | nt
Cn1c2ccccc2c(=O)c2cc(C#CC3(O)CCCCC3)ccc21 | 32.8 | 28.2 | 10.6 | 31.5 | 76.9*
COc1ccc(C=C(C(=O)c2ccccc2)C(=O)c2ccccc2)cc1 | -144.5 | nt | nt | -38.7 | nt
CN(C[C@H]1N[C@@H](CO)[C@@H]1c1ccc(C2=CCCC2)cc1)C(=O)c1ccccn1 | 71.8* | nt | nt | nt | nt
CN1C(=O)c2cc(NC(=O)c3cccc(F)c3)ccc2OC[C@@H]2O[C@H](CC(=O)Nc3ccccc3)CC[C@@H]21 | 20.4 | nt | nt | nt | nt
COc1ccc(-n2ncc3c(N4CCCCC4)ncnc32)cc1 | nt | 84.4* | 76.5* | 82.1 | 101.2*
N#Cc1nc(-c2ccco2)oc1NCCCN1CCOCC1 | nt | 4.3 | -3.9 | 5.8 | -2.7
CCOc1ccccc1OCCCC(=O)N1CCN(S(=O)(=O)c2ccc(Cl)cc2)CC1 | 1.4 | 7.1 | 70.0* | -5.8 | nt
O=C(CN1C(=O)CCOc2ccccc21)Nc1ccc(Cl)c(S(=O)(=O)N2CCOCC2)c1 | 5.1 | 3.6 | 42.2* | -9.3 | nt
C[C@@H]1CN([C@@H](C)CO)C(=O)c2cc(NC(=O)Nc3ccc(C(F)(F)F)cc3)ccc2O[C@@H](C)CCCCO[C@@H]1CN(C)Cc1ccccc1 | 78.6* | nt | nt | nt | nt
C/C(=N/NC(=O)C1CCCC1)c1ccc(NC(=O)C(F)(F)F)cc1 | nt | 5.8 | -11.7 | -5.6 | 9.3
CC(C)(C)c1cc(C(=O)NNC(=O)Nc2cccc(Cl)c2)n(Cc2ccccc2)n1 | -8.9 | 9.5 | 53.0* | 24.4 | nt
O=C(c1ccco1)c1cc2c(ccc3ccccc32)oc1=O | -14.7 | 1.5 | 6.4 | -13.4 | -13.1
CC1CCCC(NC(=O)COC(=O)c2ccccc2Sc2ccccc2C#N)C1C (configuration not stated) | 132.7* | 3.6 | 5.8 | -10.7 | 5.5
Cc1nn(-c2ccccc2)c2nc(Cl)c(C(=O)O)cc12 | 9.9 | 5.1 | -7.6 | -4.2 | -6.3
c1ccc(-c2nc(-c3ccccn3)nc(-c3ccccn3)n2)nc1 | 15.2 | 23.5 | -3.5 | 4.4 | 13.8
CC(=O)Nc1ccc(S(=O)(=O)c2ccnc3cc(Cl)ccc23)cc1 | 110.5* | nt | 13.9 | -5.9 | nt
CN1CCN(CC(=O)Nc2nc3c(s2)CCCC3)CC1 | 12.6 | 5.8 | -0.7 | 8.7 | -18.1
